Tau fluor cs: Counterscreen qHTS for Inhibitors of Tau Fibril Formation, Fluorescence Polarization; 280,000 compounds, 0.93% hits; Potency, µM (doses to about 57.7 µM), for inactives: at the top dose activity change, negative = decrease; tau K18 P301L Alexa594 fluorescence, heparin fibrillization; also: potency is read from the fitted curve at half-maximal effect; nearly all actives have a fitted effect of over 55% in size
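Human K18 P301L tau (15 uM unlabeled plus 0.24 uM Alexa 594-labeled, final) in 100 mM sodium acetate pH 7 was mixed with compound and 20 uM heparin and incubated 6 hr at 37 C.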
Tau fibril FP: qHTS for Inhibitors of Tau Fibril Formation, Fluorescence Polarization; K18 P301L tau heparin fibrillization, Alexa594 FP, 6 h; Potency, µM (top dose mostly 57.7 µM), for inactives: at the highest dose activity, negative = inhibition, usual class: inhibitors; 280,000 compounds, 0.39% hits; also: potency is read from the fitted curve at half-maximal effect; nearly all actives have a fitted effect of over 55% in size
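Heparin (20 uM) drove fibril formation of recombinant tau K18 P301L, 15 uM unlabeled with 0.24 uM Alexa 594 label, for 6 hr at 37 C in 100 mM sodium acetate pH 7. Fluorescence polarization (555/632 nm) read 1 hr after 30 uM ThT.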
Coupling enz: qHTS Assay for Inhibitors of Fructose-1,6-bisphosphate Aldolase from Giardia Lamblia: Coupling assay counterscreen; coupling enzyme system counterscreen, AmpLite Red fluorescence; 290,000 compounds, 0.67% hits; AID 2472, 2010; activity change, negative = inhibition, % at 58.2 µM, hits read low; in the data active = activity change below about -30%
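First, compound is pin-transferred into glyceraldehyde-3-phosphate coupling-enzyme reagent at 57.5 uM final and held 10 min at RT. Next, substrate, coupling system and AmpLite Red are added. After 20 min RT, fluorescence (525/598 nm) is read.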
USP1-UAF1 inh: Inhibitors of USP1/UAF1: Primary Screen; Potency, µM (doses to about 57.1 µM), for the others: at the top dose activity change, negative = inhibition, most hits filed as inhibitors; 390,000 compounds, 0.23% hits; Ubiquitin carboxyl-terminal hydrolase 1 (Homo sapiens), O94782; recombinant USP1/UAF1, Ub-Rhodamine cleavage fluorescence; AID 743255, 2014; also: potency is read from the fitted curve at half-maximal effect; nearly all actives have a fitted effect of over 60% in size
Target sequence (O94782 whole entry, looked up): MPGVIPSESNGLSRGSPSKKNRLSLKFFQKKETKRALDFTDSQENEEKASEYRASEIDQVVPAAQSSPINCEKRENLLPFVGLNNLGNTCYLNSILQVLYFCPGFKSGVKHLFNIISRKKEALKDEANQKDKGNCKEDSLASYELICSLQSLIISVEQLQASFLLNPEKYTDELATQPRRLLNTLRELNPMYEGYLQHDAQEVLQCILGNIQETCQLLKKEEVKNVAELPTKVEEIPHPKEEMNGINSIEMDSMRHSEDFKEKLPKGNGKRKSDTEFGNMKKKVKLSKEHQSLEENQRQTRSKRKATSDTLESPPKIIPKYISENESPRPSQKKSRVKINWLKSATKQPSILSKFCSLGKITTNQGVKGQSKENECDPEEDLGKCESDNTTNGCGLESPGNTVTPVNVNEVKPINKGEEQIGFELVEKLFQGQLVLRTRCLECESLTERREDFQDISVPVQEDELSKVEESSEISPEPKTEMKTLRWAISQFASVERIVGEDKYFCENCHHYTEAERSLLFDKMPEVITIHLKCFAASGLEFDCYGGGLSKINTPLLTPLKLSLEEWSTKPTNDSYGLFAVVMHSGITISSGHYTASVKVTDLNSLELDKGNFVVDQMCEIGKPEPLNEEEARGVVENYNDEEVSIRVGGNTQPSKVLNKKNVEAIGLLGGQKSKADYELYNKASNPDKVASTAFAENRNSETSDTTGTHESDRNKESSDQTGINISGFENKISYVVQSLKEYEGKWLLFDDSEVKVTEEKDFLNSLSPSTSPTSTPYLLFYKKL
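Step one: compound is pinned into 1nM USP1/UAF1 in HEPES pH 7.8 buffer with TCEP. Step two: 15 min room-temperature incubation. Step three: Ub-Rho (150nM final) starts cleavage, tracked by fluorescence over six one-minute reads.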
Tau fibril ThT: qHTS for Inhibitors of Tau Fibril Formation, Thioflavin T Binding | Microtubule-associated protein tau (Homo sapiens), P10636 | recombinant tau K18 P301L (four-repeat tau fragment), heparin-induced fibrillization, ThT fluorescence | Potency, µM (top dose mostly 57.4 µM), for the others: at the highest dose activity, negative = inhibition, usual class: inhibitors | 270,000 compounds, 2.1% hits | AID 1460, 2008; also: potency is read from the fitted curve at half-maximal effect; nearly all actives have a fitted effect of over 55% in size
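Tau K18 P301L fragment (15 uM unlabeled plus 0.24 uM Alexa 594-labeled) in 100 mM sodium acetate pH 7 with compound, fibrillization induced by 20 uM heparin for 6 hr at 37 C. Thioflavin T (30 uM) added, fluorescence read after 1 hr (ex 450, em 510 nm).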
* = called active by the depositor; ? = inconclusive; nt = not tested or not shown; [ ] = another dose, or the depositor's remark. Rows were chosen to be rich in hits. Some 2.3% of all compounds tested hit in one or more screens of this group. Unless noted, calls follow the shape of the dose curve; as a rule, active = well fitted curve in the direction sought with a large enough effect; inconclusive = small, poorly fitted or top-dose-only effect, or another doubt; inactive = no such curve, though single readings can be large; an effect the other way counts as inactive or inconclusive. % is scaled to controls: 0 for no effect and ±100 for the full control effect.

SMILES	Tau fluor cs	Tau fibril FP	Coupling enz	USP1-UAF1 inh	Tau fibril ThT
O=C(CO/N=C/c1cccc([N+](=O)[O-])c1)Nc1ccc2ccccc2c1	12.6µM*[quencher]	-5.5%	-4.0	-15.8%	?
Fc1c(F)c(C(F)(F)F)c(F)c(F)c1N/N=C\c1cccs1	7.94µM*[quencher]	4.9%	-0.7	-25.9%	-19.9%
CNc1cc(-c2ccccc2C(F)(F)F)ncn1	nt	nt	-0.1	nt	nt
O=C(C1COc2cc(S(=O)(=O)Nc3ccc(Cl)cc3)ccc2O1)N1CCCC1 (centres undefined)	-11.2%	-9.4%	nt	-7.6%	0.9%
CCOc1cc(C2NC(=O)c3c(sc4c3CCN(C)C4)N2)ccc1OC(=O)c1ccccc1Cl (centres undefined)	-4.7%	0.4%	nt	-11.6%	?
O=[N+]([O-])c1ccc2[nH]c(O)c(N=NC(=S)Nc3cccnc3)c2c1	?	12.2%	-2.8	-15.1%	2.24µM*
Cc1ccc(NC(=O)COC(=O)CNC(=O)c2cccs2)cc1S(=O)(=O)N1CCOCC1	nt	nt	nt	-15.6%	nt
CC(=O)Nc1ccccc1	-0.7%	8.4%	5.0	-17.2%	-1.5%
CCOC(=O)/C=C1/N(C)c2ccccc2C1(C)C	15.2%	3.7%	0.2	-16.2%	nt
N#Cc1cc2c(OCC(O)CN3CCN(C(c4ccccc4)c4ccccc4)CC3)cccc2[nH]1 (centres undefined)	?	28.2µM*	nt	nt	-11.8%
CCOC(=O)c1c(C)sc(-c2c(-c3ccccc3)[nH]c3[nH]c(=O)[nH]c(=O)c23)c1O	6.31µM*[quencher]	4.0%	nt	?	?
N=C(C[C@@H](O)COc1ccccc1-c1ccccc1)N1CCCCC1	-4.3%	-0.5%	-0.2	nt	-14.0%
CCN(CC)S(=O)(=O)c1ccc(/C=C/C(=O)OCC(=O)Nc2ccc(C(N)=O)cc2)cc1	6.8%	0.0%	4.3	5.0%	9.7%
c1ccc(Cc2nnc3n2N=C(c2ccccc2)CS3)cc1	2.2%	0.7%	-54.4*	-5.1%	2.0%
O=C1c2ccccc2-c2nccnc21	-13.7%	-10.5%	0.3	-13.3%	-9.9%
CCCNC(=O)C1CCN(c2cc(C)nc3c(-c4ccc(OC)c(OC)c4)c(C)nn23)CC1	-28.0%	1.3%	nt	-23.1%	?
N#C/C(=N\Nc1ccc(S(=O)(=O)N2CCc3ccccc32)cc1)C(N)=S	?	15.6%	7.9	?	14.1µM*
O=C1NC(=O)c2cc(Nc3ccc(F)cc3)c(Nc3ccc(F)cc3)cc21	14.1µM*[quencher]	-4.7%	-4.6	nt	12.6µM*
Cc1sc(NC(=O)/C=C/c2ccco2)c(C(=O)O)c1C	-6.5%	-3.8%	-13.2	-10.6%	?
C=C(C(=O)c1ccccc1)C(C)C(=C)C(=O)c1ccccc1	-13.5%	-20.2%	9.4	-14.7%	28.2µM*
O=S(=O)(c1ccc(F)cc1)N1CCN(c2ccc(F)cc2)CC1	nt	nt	3.9	-8.6%	nt
CN(C)Cc1cc(C(C)(C)C)cc(C(C)(C)C)c1O	-4.7%	-2.6%	0.0	-1.7%	-5.8%
Nc1c(C(=O)NCc2ccco2)c2nc3ccccc3nc2n1CCc1ccccc1	?	-15.3%	-34.1*	-26.3%	?
Cc1ccc(C(=O)NC(C#N)=C(Cl)Cl)cc1	-9.8%	?	1.3	?	25.1µM*
CCOc1ccc(C2NC(=O)C(C#N)=C(S)N2c2cccc(C)c2)cc1OC (centres undefined)	-24.8%	?	5.7	-10.5%	31.6µM*
SMILES	Tau fluor cs	Tau fibril FP	Coupling enz	USP1-UAF1 inh	Tau fibril ThT
Cc1cc(O)c(-c2cc(O)c(C)cc2O)cc1O	?	14.1µM*	-49.7*	-22.1%	7.94µM*
Cc1cccc(C)c1NC(=O)C(=O)NCC1CCCN1S(=O)(=O)c1cccs1 (centres undefined)	nt	nt	nt	-13.6%	nt
CCN(CC)c1ccc(/C=N/NC(=O)c2ccc3nc[nH]c3c2)cc1	?	6.8%	0.3	-10.6%	2.82µM*
O=C(Nc1cccc([N+](=O)[O-])c1)Nc1cccc([N+](=O)[O-])c1	?	-14.1%	-1.7	-10.4%	?
CCOC(=O)c1ccc(/C=C2/C=C(c3ccccc3)N(c3ccc(Cl)c(C(=O)O)c3)C2=O)cc1	8.0%	-10.3%	6.9	25.1µM*	15.8µM*
Cc1ccc(NC(=O)c2c(Nc3ccccc3C)sc(C(=O)c3ccccc3)c2N)cc1	?	2.4%	nt	-22.7%	-15.8%
N#Cc1cc(C(=O)c2ccccc2O)cn(-c2nccs2)c1=O	-29.3%	-14.6%	9.8	28.2µM*	?
CCN1CCN(c2csc3ccc(Cl)cc3c2=O)CC1	-27.8%	-3.5%	nt	-8.2%	?
N#CC1=C2SCN(c3ccc(F)cc3)CN2C(=O)CC1c1cccc(F)c1 (centres undefined)	?	?	-13.9	-12.3%	15.8µM*
Cn1cnnc1SCC(=O)c1cc2ccccc2oc1=O	?	?	-2.9	-21.7%	28.2µM*
CC(=O)Nc1ccc2nc3ccccc3nc2c1	-21.9%	?	-33.2*	-3.0%	?
CCCSc1oc(-c2ccco2)nc1S(=O)(=O)c1ccc(C)cc1	nt	nt	0.1	-20.5%	nt
COc1ccc(-c2cc(-c3ccccc3)nc(-c3ccc4c(c3)NC(=O)CO4)c2)cc1	?	?	-1.7	-16.9%	-3.4%
COc1ccc(NC(=O)CSc2oc(-c3cccs3)nc2S(=O)(=O)c2ccc(Br)cc2)c(OC)c1	?	-5.4%	nt	-19.5%	0.9%
COc1ccc(Cn2c(O)c(C=Nc3ccc(O)cc3)c3ccccc3c2=O)cc1	4.47µM*[quencher]	?	1.3	?	?
CCN1C(=O)/C(=C/c2nc3ccccc3c(=O)[nH]2)c2ccccc21	-4.0%	1.9%	-2.2	-5.6%	?
Cc1c(NC(=O)Nc2ccccc2C(F)(F)F)sc2nc3n(c(=O)c12)CCC(C)CC3 (centres undefined)	12.6µM*[quencher]	?	nt	-9.1%	-17.7%
COC(=O)/C(=C(/F)Sc1cc(C)c(O)c(C)c1)C(F)(F)F	12.6µM*[quencher]	?	0.5	-5.6%	?
COc1ccc(OC)c(Nc2nc(-c3sc(C)nc3C)cs2)c1	?	?	-7.1	-24.3%	14.1µM*
Cc1nnc(N/N=C/c2cccc(OCc3ccc(Cl)c(Cl)c3)c2)n1N	25.1µM*[quencher]	-12.9%	-19.5	?	12.6µM*
O=C(CSC(=S)N1CCCC1)c1cc(Br)cc(Br)c1O	14.1%	6.0%	-13.8	?	?
